Tb PYK inh: inhibitors of Trypanosoma brucei pyruvate kinase; 0.12% of 410,000 active; AID 624173; Potency, µM (highest dose often 76.8 µM), for inactives: at the highest dose activity, negative = inhibition, actives largely listed as inhibitors; TbPYK enzyme, Kinase-Glo Plus ATP luminescence, 45 min; Q57TT1; note: potency is the fitted concentration of half-maximal effect; nearly all actives have a fitted effect of over 50% in size
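Readout: single end-point luminescence (Kinase-Glo Plus, 10 min). Reaction conditions were TbPYK/substrate plus 130 uM ADP, 45 min at RT, pH 7.2 TEA buffer. No-enzyme wells served as controls, and data were normalized before concentration-response fitting.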
LmPK inhibitor: blocks Leishmania mexicana pyruvate kinase activity. AID 1721. 0.37% of 290,000 active. purified LmPK, Kinase-Glo ATP luminescence, 1 h. Potency, µM (highest dose often 57.5 µM), for inactives: top-dose activity change, negative = inhibition, hits mostly inhibitors. Q27686; note: potency is the fitted concentration of half-maximal effect
Target sequence (Q27686 whole entry, looked up): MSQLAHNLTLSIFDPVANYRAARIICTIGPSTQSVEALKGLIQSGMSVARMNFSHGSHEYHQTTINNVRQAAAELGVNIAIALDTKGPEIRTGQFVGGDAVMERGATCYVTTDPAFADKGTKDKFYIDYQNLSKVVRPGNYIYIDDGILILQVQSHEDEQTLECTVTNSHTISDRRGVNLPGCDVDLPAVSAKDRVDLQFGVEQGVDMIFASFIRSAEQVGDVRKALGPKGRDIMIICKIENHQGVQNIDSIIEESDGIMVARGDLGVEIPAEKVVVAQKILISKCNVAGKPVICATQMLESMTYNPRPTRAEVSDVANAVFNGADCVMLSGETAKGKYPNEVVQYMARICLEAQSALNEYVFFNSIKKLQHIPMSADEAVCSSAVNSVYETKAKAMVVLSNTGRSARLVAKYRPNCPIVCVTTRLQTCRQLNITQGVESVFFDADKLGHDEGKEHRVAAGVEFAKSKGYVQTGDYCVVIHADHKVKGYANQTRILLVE
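Pyruvate kinase activity monitored as ATP production (luciferase luminescence). Conditions: 0.1 nM enzyme, 0.5 mM PEP, 0.1 mM ADP, 1 h, RT; normalized against uninhibited and no-enzyme wells.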
VACV mCherry inh: inhibitors of vaccinia virus infection (mCherry reporter signal); AID 720579; Vaccinia virus mCherry reporter infection, fluorescence; 0.63% of 310,000 active; Potency, µM (doses to about 36.5 µM), without a hit: top-dose activity change, negative = inhibition, usual class: inhibitors; calls by dose curve; tested in A549 cells; note: potency is the fitted concentration of half-maximal effect; nearly all actives have a fitted effect of over 35% in size
Vaccinia Venus: inhibitors of vaccinia virus (Venus reporter) | Vaccinia virus Venus reporter expression, fluorescence | Potency, µM (doses to about 36.5 µM), inactives show at the highest dose activity change, negative = inhibition, actives largely listed as inhibitors | 0.46% of 330,000 active; calls by dose curve; tested in A549 cells; note: potency is the fitted concentration of half-maximal effect; nearly all actives have a fitted effect of over 30% in size
HCMV antiviral: inhibitors of human cytomegalovirus | activity change, negative = inhibition, % at 57.5 µM | HFF cells, HCMV-luciferase reporter, 72 h; active compounds read low | 4.5% of 410,000 active | AID 1259415; in the data active = activity change below about -60%; inconclusive = no clear call, values can overlap the other calls; inactive = above about -39%
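HFF cells seeded 16 h at 37C, treated with compounds, infected with luciferase-reporter HCMV at MOI 1 PFU/cell; luciferase read at 72 h post infection, normalized to buffer-only and Salinomycin controls.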
Starred values were filed as active, the others as inactive. Compounds with a hit are over-represented: about 5% of the library has one in this group of screens. Unless noted, calls come from the whole dose curve; as a rule, active = well fitted curve in the direction sought with a large enough effect; inconclusive = small, poorly fitted or top-dose-only effect, or another doubt; inactive = no such curve, though single readings can be large; an effect the other way counts as inactive or inconclusive. % is set by controls: 0 for no effect and ±100 for the full control effect.

Cc1ccc(N2C(=O)C(CC(=O)Nc3cccc(F)c3)N(C3CC3)C2=O)cc1 (stereo unspecified) was read as Tb PYK inh 1.8%, LmPK inhibitor 10.1%, VACV mCherry inh -19.9%, Vaccinia Venus -17.3% and HCMV antiviral -14.7.
For Cc1c(C(=O)Nc2nnc(C(F)(F)F)s2)oc2ccccc12 the results were Tb PYK inh 0.5%, LmPK inhibitor 4.5%, VACV mCherry inh -14.4%, Vaccinia Venus -18.8% and HCMV antiviral -84.5*.
c1csc(-n2nc3ccccc3n2)c1 was read as Tb PYK inh -4.2%, LmPK inhibitor 5.7%, Vaccinia Venus -0.4% and HCMV antiviral -65.6*.
For O=S(=O)(NCC(c1cccnc1)N1CCN(c2ccc(F)cc2)CC1)c1cc(F)ccc1F (stereo unspecified) the results were Tb PYK inh -0.1%, VACV mCherry inh -16.6%, Vaccinia Venus -5.8% and HCMV antiviral -27.1.
`Cc1cccc(/C=C2/Sc3ccc(C(=O)N4CCOCC4)cc3NC2=O)c1` gave Tb PYK inh 6.6%, LmPK inhibitor 7.8% and HCMV antiviral -75.1*.
For O=C(Cc1cccs1)Nc1ccc(F)c(S(=O)(=O)N2CCOCC2)c1 the results were Tb PYK inh 5.6% and HCMV antiviral 51.7.
CNc1c(Br)cc(C=O)cc1Br was read as VACV mCherry inh -14.5% and Vaccinia Venus -9.0%.
Screening COc1ccc(-c2noc(C)c2-c2ccc3ccccc3n2)c(O)c1 returned Tb PYK inh -19.9%, LmPK inhibitor 6.8%, VACV mCherry inh -22.1%, Vaccinia Venus inconclusive and HCMV antiviral 3.2.
CC(C)N(C(=O)Nc1ccc2nsnc2c1)C(C)C was read as Tb PYK inh -5.6%, LmPK inhibitor -3.3% and HCMV antiviral -101.3*.
O=C(c1cccc(Oc2ccccc2)c1)N1CCN(c2ccccn2)CC1 was read as Tb PYK inh 0.5%, LmPK inhibitor 10.5%, VACV mCherry inh inactive, Vaccinia Venus -4.7% and HCMV antiviral -71.6*.
For O=C(NN1CCN(Cc2ccccc2Cl)CC1)c1ccc(Cl)cc1 the results were Tb PYK inh -2.1%, LmPK inhibitor 0.3%, VACV mCherry inh -6.5%, Vaccinia Venus -11.4% and HCMV antiviral -61.3*.
For Cc1ccc(C)c(NC(=O)CCC(=O)N/N=C/c2ccc[nH]2)c1 the results were Tb PYK inh -7.4%, LmPK inhibitor 1.8% and HCMV antiviral -91.1*.
Screening COC(=O)[C@@]1(Cc2ccccc2)[C@H]2C(=O)N(Cc3ccccc3)C(=O)[C@H]2[C@H]2CN=C(SCc3ccc(C)cc3)N21 returned Tb PYK inh 4.2%, VACV mCherry inh -8.8% and Vaccinia Venus inconclusive.
For COc1ccc(-n2nnnc2C(CCSC)N2CCN(C/C=C/c3ccccc3)CC2)cc1 (stereo unspecified) the results were Tb PYK inh -6.0%, VACV mCherry inh inactive, Vaccinia Venus -15.3% and HCMV antiviral -9.7.
Screening COc1ccc2c(c1OC)c(=O)n1c3ccc(OC(C)C(=O)NCCN4CCOCC4)cc3c3ccnc2c31 (stereo unspecified) returned Tb PYK inh -12.2%, LmPK inhibitor -1.5%, VACV mCherry inh -1.6%, Vaccinia Venus -2.7% and HCMV antiviral -2.9.
`CS(=O)(=O)Nc1cccc(NC(=O)c2ccc(-n3ccnc3)c3ccoc23)c1` gave Tb PYK inh -2.7%, VACV mCherry inh 1.1%, Vaccinia Venus -0.8% and HCMV antiviral -63.1*.
Cc1ccc(S(=O)(=O)N2CCOCC2)cc1NC(=O)COC(=O)CSc1ccc(Br)cc1C was read as Tb PYK inh -4.9%, LmPK inhibitor 5.1% and HCMV antiviral -96.0*.
For CC(C)CC(C)N (stereo unspecified) the results were Tb PYK inh 1.8%, VACV mCherry inh -13.7%, Vaccinia Venus -14.8% and HCMV antiviral -26.6.
For CCN1CCN(C(=O)C2=CC(c3ccc(OC)cc3)=NS(=O)(=O)N2C)CC1 the results were Tb PYK inh -6.0%, LmPK inhibitor 2.6%, VACV mCherry inh inactive, Vaccinia Venus -3.7% and HCMV antiviral -63.8*.
Screening Cc1cc(CNCc2cn(C)nc2-c2ccc(Oc3ccccc3)cc2)on1 returned Tb PYK inh -0.7%, LmPK inhibitor 1.4%, VACV mCherry inh inconclusive, Vaccinia Venus -19.9% and HCMV antiviral -67.8*.
For Cn1cccc1C1C=C(c2ccc(C(C)(C)C)cc2)Nc2ncnn21 (stereo unspecified) the results were Tb PYK inh -6.0%, VACV mCherry inh inconclusive, Vaccinia Venus inconclusive and HCMV antiviral -80.4*.
Screening CN(c1ccccc1)S(=O)(=O)c1ccc(Cl)c(C(=O)NC2=NCCS2)c1 returned Tb PYK inh 1.4%, LmPK inhibitor -7.3%, VACV mCherry inh 13.0%, Vaccinia Venus -18.1% and HCMV antiviral -101.3*.
For COc1cccc(Nc2nc(C(N)Cc3ccc(C(F)(F)F)cc3)cs2)n1 (stereo unspecified) the results were Tb PYK inh -8.7%, VACV mCherry inh inconclusive, Vaccinia Venus -29.4% and HCMV antiviral -90.4*.
CC(=O)Nc1ccc(S(=O)(=O)N2CCN=C2SCc2cccnc2)cc1 was read as Tb PYK inh 1.2%, LmPK inhibitor -6.7%, VACV mCherry inh -6.0%, Vaccinia Venus -18.1% and HCMV antiviral inconclusive.
For CCCCNS(=O)(=O)c1ccc2nc(-c3cccnc3)cc(C(=O)NCCC)c2c1 the results were Tb PYK inh -2.8%, VACV mCherry inh -29.2%, Vaccinia Venus inconclusive and HCMV antiviral -66.0*.
For Cn1cc([C@]2(O)C(=O)Nc3ccc(Br)cc32)c2ccccc21 the results were VACV mCherry inh -20.4%, Vaccinia Venus -15.6% and HCMV antiviral -2.3.
For C#CCOc1nc(Nc2cccc([N+](=O)[O-])c2)nc(OCC#C)n1 the results were Tb PYK inh -4.3%, LmPK inhibitor 11.8%, VACV mCherry inh -26.6%, Vaccinia Venus -16.9% and HCMV antiviral -32.4.
Oc1c(Cl)cc(CN2CCOCC2)c2cccnc12 was read as Tb PYK inh -3.9% and HCMV antiviral -99.2*.
`C=CCN(c1ccccc1)S(=O)(=O)c1cccc(C(=O)N2CCCC2)c1` gave Tb PYK inh 5.1%, VACV mCherry inh -1.4%, Vaccinia Venus -21.4% and HCMV antiviral -26.1.
Screening Clc1ccccc1OCCn1cnc2ccccc21 returned Tb PYK inh -2.6%, LmPK inhibitor -2.7%, VACV mCherry inh -27.1%, Vaccinia Venus -17.8% and HCMV antiviral -36.2.
Cc1c(C(=O)Nc2ccc(F)cc2)nnn1-c1cccc(C(F)(F)F)c1 was read as Tb PYK inh 5.1%, LmPK inhibitor 11.0%, VACV mCherry inh -17.1%, Vaccinia Venus -19.7% and HCMV antiviral -87.8*.

Source: PubChem BioAssay (National Center for Advancing Translational Sciences (NCATS))
